Measurements taken from PubChem BioAssay (EPA / NIEHS).
“And” between values parts separate entries of the source, which are not always exact repeats. Equal entries are not always repeated. The source holds several records for some structures; these can differ, active in one and inactive in another. The source made the active and inactive calls. How the source made its calls: active means hit-call score of the fitted dose curve at least 0.9, where 1 is the maximum; inactive means score below 0.9.

These compounds were tested on E-selectin (Homo sapiens) (UniProt P16581) (assay: BSK_IMphg_ESelectin: BioMAP Diversity Plus: IMphg Assay for Eselectin Biomarker Activity (AID 2284291)). Conditions: primary human endothelial cells with macrophages.
Chain of E-selectin (Homo sapiens) (P16581 whole entry, looked up): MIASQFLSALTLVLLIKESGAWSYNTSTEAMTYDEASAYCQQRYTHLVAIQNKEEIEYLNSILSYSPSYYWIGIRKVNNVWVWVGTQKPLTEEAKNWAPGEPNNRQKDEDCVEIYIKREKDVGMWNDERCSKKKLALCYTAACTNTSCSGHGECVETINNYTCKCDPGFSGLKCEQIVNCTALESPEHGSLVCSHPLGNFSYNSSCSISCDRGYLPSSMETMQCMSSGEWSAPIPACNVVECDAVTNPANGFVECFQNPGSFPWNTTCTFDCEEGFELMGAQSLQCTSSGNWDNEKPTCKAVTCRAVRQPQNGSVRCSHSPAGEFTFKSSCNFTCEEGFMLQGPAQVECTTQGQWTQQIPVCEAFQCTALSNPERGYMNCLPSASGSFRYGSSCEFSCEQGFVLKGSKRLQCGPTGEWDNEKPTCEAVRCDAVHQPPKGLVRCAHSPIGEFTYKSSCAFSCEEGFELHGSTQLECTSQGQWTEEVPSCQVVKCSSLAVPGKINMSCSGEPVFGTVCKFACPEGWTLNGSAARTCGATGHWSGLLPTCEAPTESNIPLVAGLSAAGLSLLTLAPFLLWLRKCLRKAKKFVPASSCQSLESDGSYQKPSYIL
Experimental: BSK_IMphg is a cell-based, multiplexed-readout assay that uses venular endothelial cells and macrophages, a human vascular primary cell, with measurements taken at 24 hours after chemical dosing in a microplate: 96-well plate.BSK_IMphg_ESelectin is an assay component measured in the BSK_IMphg assay. It measures E-selectin antibody related to regulation of gene expression using ELISA technology.Data from the assay component BSK_IMphg_ESelectin was analyzed at the endpoint, BSK_IMphg_ESelectin, in the positive analysis fitting direction relative to DMSO as the negative control and baseline of activity. Using a type of binding reporter, gain or loss-of-signal activity can be used to understand protein changes. To generalize the intended target to other relatable targets, this assay endpoint is annotated to the 'cell adhesion molecules' intended target family, where the subfamily is 'selectins'.
The levels of cell surface (or secreted, indicated by the prefix "s") biomarker endpoints were measured by ELISA. Overt cytotoxicity to cells in confluent adherent cultures (all systems other than the BT system) was assessed by measuring total protein levels using sulforhodamine B (SRB) staining in parallel cultures at the time of biomarker measurements, indicated as SRB endpoints. For proliferation assays for adherent cell types, individual cell types are cultured at sub-confluence and relative cell numbers quantified by SRB staining at time points optimized for each system (48 h: 3C and CASM3C systems; 72 h: BT and HDF3CGF systems; 96 h: SAg system). SRB was performed by staining cells with 0.1% SRB after fixation with 10% TCA and reading wells at 560 nm.Viability and proliferation of PBMC (T cells) was quantified by Alamar Blue reduction for the SAg and BT systems. For PBMC viability (referred to as PBMC Cytotoxicity within the assay endpoint names), cells were plated (75,000/well in a 96-well plate) and then chemical samples added for 1 h before addition of activators, SEB and TSST-1 (20 ng/mL final concentration each). Cells were incubated for 90 h. Then, Alamar Blue (20 uL/well) (Invitrogen, Cat DAL1100) was added for 6 h, and the plates were read with a fluorescence microplate reader at 546/580 nm (excitation/emission). For PBMC proliferation, cells were plated and activated as above but incubated for only 16 h prior to addition of Alamar Blue. Plates were read after 6 h.
For `OCC(F)(F)OC(F)(F)C(F)(F)OC(F)(F)CO`, the outcome was “inactive”.
`C=CC(=O)OCC(F)(F)C(F)F` was tested, and the AC50 was 44.6 µM (active) and the outcome was “inactive”.
In the case of `CC(O)C(F)(F)C(F)(F)F` (stereo unspecified), the outcome was “inactive”.
`OCC(F)(F)OC(F)(F)C(F)(F)OC(F)(F)C(F)(F)OC(F)(F)CO` was tested, and the outcome was “inactive” and the AC50 was 5.2 µM (active).
With `O=C(O)C=CC(F)(C(F)(F)F)C(F)(F)F` the outcome was “inactive”.
With `O=C(O)C(F)(F)C(F)(F)C(=O)O` the outcome was “inactive”.
For `COC(=O)C(F)(F)C(F)(F)OC(F)(C(F)(F)F)C(F)(F)OC(F)=C(F)F` (stereo unspecified), the outcome was “inactive”.
In the case of `O=C(O)C(F)(F)OC(F)(F)C(F)(F)OC(F)(F)F`, the outcome was “inactive”.
With `NC(=O)C(F)(F)C(F)(F)F` the outcome was “inactive”.
`O=C(O)C(F)(OC(F)(F)C(F)(F)C(F)(F)F)C(F)(F)F` (stereo unspecified) was tested, and the outcome was “inactive”.
`FC(F)(F)C(F)(C(F)(F)F)C(F)(F)C(F)(F)CC1CO1` (stereo unspecified) was tested, and the outcome was “inactive”.
In the case of `O=S(=O)(F)C(F)(F)C(F)(F)C(F)(F)C(F)(F)C(F)(F)C(F)(F)C(F)(F)C(F)(F)F`, the outcome was “inactive”.
For `OCC(F)(F)OC(F)(F)C(F)(F)OC(F)(F)C(F)(F)OC(F)(F)F`, the AC50 was 38.6 µM (active) and 44.3 µM (active).
In the case of `O=C(O)C(F)(F)OC(F)(F)C(F)(F)OC(F)(F)C(=O)O`, the outcome was “inactive”.
